Out of some 340,000 compounds screened, about 8,500 (2.5%) were called active. This excerpt belongs to a sample that is enriched for actives. Unmarked numbers belong to inactive results.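 How the source made its calls: active means melting temperature shift of at least 10% of the positive control shift, at one fixed dose; inactive means the rest.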

For the assay, the system named is Glutamate receptor ionotropic, NMDA 3A (GRIN3A) ligand-binding domain. Put plainly: binders of NR3A ligand-binding domain, primary screen, biophysical, differential scanning fluorimetry, uHTS (AID 1259313). The following applies: NR3A LBD differential scanning fluorimetry, at 25 µM, hits give high values, 0% = protein alone, 100% = glycine-bound protein.
With `CC(NC(=O)c1cc(=O)[nH]c2ccccc12)c1ccc(F)cc1F` (configuration not stated), the Tm shift relative to glycine control was -1.44%.

Regarding `NC(=S)Nc1c(Cl)cccc1Cl`, the Tm shift relative to glycine control is 2.25%. As for `Cc1ccc(NC(=O)CSc2nn3c(=O)c(C)nnc3s2)cc1Cl`, the figure is -1.28%; as for `CC(=O)N1CCN(CC(=O)Nc2ccc(SC(F)F)cc2)CC1`, -2.44%; as for `COC(=O)c1c(NC(=O)CN(c2ccc(C)c(C)c2)S(C)(=O)=O)sc2c1CCCC2`, -7.55%. Consider `COC(=O)Cc1ccc(NC(=S)NCc2ccc(Cl)cc2)cc1`, for which the Tm shift relative to glycine control was -5.66%.

As for `CC12CCC(C(=O)N(NC(=O)c3ccccc3O)C1=O)C2(C)C` (configuration not stated), the Tm shift relative to glycine control was 2.74%. Take `CCOc1cc2[nH]c(=S)n(Cc3ccc(C(=O)N4CCN(C)CC4)cc3)c(=O)c2cc1OCC`: the Tm shift relative to glycine control is -2.77%. As for `Cc1nc(N)nc(SCc2ccc([N+](=O)[O-])cc2)c1N`, the figure is 1.88%; as for `CCOc1ccc(N2C(=O)CC(N(CCc3ccc(OC)c(OC)c3)C(=S)Nc3ccccc3)C2=O)cc1` (configuration not stated), 14.8% (active); as for `CSc1nc2c(c(=O)[nH]1)C(c1cccc(Cl)c1Cl)CC(=O)N2` (configuration not stated), -1.69%. The figure for `Cc1cccc(C(=O)Nc2ccc(Oc3cnccn3)cc2)c1` is 1.77%. As for `COC(=O)c1cn(CC(=O)NCc2cccs2)c2ccccc12`, the Tm shift relative to glycine control was 11.7% (active).

Turning to `CC(=O)c1c(C)[nH]c(C(=O)OCC(=O)Nc2sc3c(c2C#N)CCCC3)c1C`, the Tm shift relative to glycine control was 4.13%. For the compound `CCOC(=O)c1ccc(NC(=O)c2nc[nH]c2C(=O)NCc2ccccc2)cc1`, the Tm shift relative to glycine control was -1.27%. In the case of `Cc1cccc([C@@H]2[C@@H]3C(=O)N(Cc4ccccc4)C(=O)[C@@H]3[C@]3(C)C(=O)N(c4ccc(Br)cc4)C(=O)N23)c1`, the Tm shift relative to glycine control is -3.72%. As for `CC1CCN(c2ccc(-c3ccc(NC(=O)c4ccco4)cc3)nn2)CC1`, the Tm shift relative to glycine control was 5.6%.

Turning to `COC(=O)CNS(=O)(=O)c1ccc(Cc2ccc(S(=O)(=O)NCC(=O)OC)cc2)cc1`, the Tm shift relative to glycine control is 1.25%. Consider `O=C(NCc1csc(-c2cccs2)n1)C1CC1`, for which the Tm shift relative to glycine control is 0.25%. In the case of `Cc1ccc(C(=O)N/N=C/c2cccc3ccccc23)cn1`, the Tm shift relative to glycine control is -0.89%. As for `S=c1[nH]nc(-c2cccs2)n1/N=C/c1cn(-c2ccccc2)nc1-c1ccc(Cl)cc1`, the figure is 15.2% (active); as for `COCCCN1C(=O)c2ccc(C(=O)OCC(=O)NCc3ccccc3OC)cc2C1=O`, -0.26%; as for `C[C@@H]1NC(=O)c2cc([N+](=O)[O-])cc(F)c2NCCC[C@@H](C(N)=O)NC(=O)[C@H](CC(N)=O)NC1=O`, 1.79%. In the case of `COc1cc(/C=C/C(=O)OCC(=O)NC2CC2)cc(OC)c1OC`, the Tm shift relative to glycine control was 3.83%. As to `CCOC(=O)CCc1c(C)c2ccc(OCc3nn[nH]n3)c(C)c2oc1=O`, the Tm shift relative to glycine control was -2.57%.

In the case of `Cc1ccc(S(=O)(=O)c2nnn3c2nc(N2CCN(c4ccccn4)CC2)c2ccccc23)cc1`, the Tm shift relative to glycine control is 5.05%. As for `O=C(Nc1ccccc1-c1ccccc1)c1ccccc1[N+](=O)[O-]`, the figure is -0.71%; as for `Cc1cc2nc(-c3ccc(NC(=O)c4cccnc4)cc3)oc2cc1C`, 24.6% (active).

As to `CC1CCCC(NC(=O)CSc2nccn2C)C1C` (configuration not stated), the Tm shift relative to glycine control is 3.2%. Consider `Cc1ccc(C(=O)COC(=O)CCN2C(=O)C3C4CCC(C4)C3C2=O)cc1C` (configuration not stated), for which the Tm shift relative to glycine control is 1.5%. Take `CCNS(=O)(=O)c1ccc(NC(=O)Nc2cccc(OC)c2)cc1`: the Tm shift relative to glycine control was 29.6% (active).

In the case of `COc1ccccc1C(=O)NC(CCSC)C(=O)N1CCN(C/C=C/c2ccccc2)CC1` (configuration not stated), the Tm shift relative to glycine control was 2.33%.

As to `O=C(COC(=O)c1c2c(nc3ccccc13)CCCC2)c1ccc(Br)s1`, the Tm shift relative to glycine control is -4.51%. Turning to `Cc1ccc(S(=O)(=O)N2CC(O)C[C@H]2C(=O)OCC(=O)Nc2ccc(N3CCOCC3)cc2)cc1C` (some centres not stated), the Tm shift relative to glycine control was 1.27%. The figure for `COc1ccccc1NC(=O)COC(=O)COc1ccccc1F` is 0.17%; for `CC(C)(C)C(=O)Nc1ccc(C(=O)N/N=C/c2ccccc2OC(=O)c2ccc(Cl)cc2Cl)cc1` it is 2.16%.

In the case of `O=C(Cc1ccccc1)Nc1cccc(C(=O)N/N=C/c2ccco2)c1`, the Tm shift relative to glycine control is 1.04%. `CCn1nc(C)c(/C=N/NC(=O)Cc2ccc(Cl)cc2)c1C`: the Tm shift relative to glycine control is 1.94%.

On to `Cc1nonc1C(=O)N/N=C/c1ccc(O)cc1`, for which the Tm shift relative to glycine control was -3.82%. The figure for `COCCN(CCOC)S(=O)(=O)NC[C@H]1O[C@@H](n2cnc3c(N)ncnc32)[C@H](O)[C@@H]1O` is -2.01%; for `CC(=O)Nc1ccc(Nc2nc3c(S(=O)(=O)c4ccc(C)c(C)c4)nnn3c3ccccc23)cc1` it is 14.7% (active). In the case of `O=C(CN1C2CCC1CC(NC(=O)C1CC1)C2)NCc1ccccc1` (configuration not stated), the Tm shift relative to glycine control is -0.34%. As for `CS(=O)(=O)N(Cc1ccccc1)c1ccc(C(=O)NN=C2CCCCCC2)cc1`, the figure is 0.85%; as for `CC(C)S(=O)(=O)c1csc(NC(=O)Nc2ccc(Cl)cc2)c1Cl`, 24.3% (active); as for `O=C(CC1SC(N2CCOCC2)=NC1=O)Nc1ccccc1F` (configuration not stated), -1.22%. As for `Cc1cc(=O)oc2cc(OCC(=O)Nc3nnc(C4CC4)s3)ccc12`, the figure is -0.86%. The figure for `Nc1cccc(-c2cc(-c3ccccc3)nc(-c3cccc(N)c3)n2)c1` is 42.8% (active); for `Cc1ccc(N(CC(=O)Nc2cc(C)cc(C)c2)S(=O)(=O)c2cccc3nonc23)cc1` it is -1.49%. Take `Nc1ccc(S(=O)(=O)Nc2nccc(/C=C/c3ccc(Br)s3)n2)cc1`: the Tm shift relative to glycine control was 3.72%. The figure for `COc1ccc2c(C)cc3nnnn3c2c1` is 1.26%; for `CC1CN(C(=S)Nc2ccc(S(N)(=O)=O)cc2)CC(C)O1` (configuration not stated) it is -1.98%; for `CCOC(=O)c1sc(=NC(=O)c2ccc(Br)cc2)n(C)c1C` it is -1.61%. For `CCN(CC)c1ccc(NC(=O)C2CCC(CNc3c(N4CCCC4)c(=O)c3=O)CC2)c(C)c1` (configuration not stated), the Tm shift relative to glycine control was 1.77%. For `Cc1cc(C)c2c(c1)c(C)cc1nnc(SCC(=O)NCc3ccco3)n12`, the Tm shift relative to glycine control was 9.65%. As for `O=C(Nc1ccccc1C(F)(F)F)c1cc(-c2ccc(O)cc2)on1`, the figure is 12.7% (active); as for `O=C(CCC(=O)NNc1nc2ccccc2c2nc(-c3ccccc3)nn12)NCCCN1CCCC1=O`, 0.34%; as for `Cc1ccc(-c2cc(C(=O)N/N=C/C=C/c3ccccc3)n[nH]2)o1`, 19.9% (active). The figure for `COc1ccc([C@H]2[C@H](C(C)=O)N3N=Cc4ccccc4C3C23C(=O)OC(C)(C)OC3=O)cc1` (some centres not stated) is 1.26%; for `Cc1ccc(CNC(=O)Cn2cnc3c(NCc4ccccc4)ncnc32)o1` it is 3%; for `CCCNC(=O)Nc1ccccc1C(=O)Nc1ccc(OC)cc1` it is 0%.

As to `COc1ccc(S(=O)(=O)Nc2ccc3cn[nH]c3c2)cc1[N+](=O)[O-]`, the Tm shift relative to glycine control is -8.84%. The figure for `S=c1[nH]nc(-c2ccncc2)n1/N=C/c1ccccc1Cl` is -1.38%. The figure for `C=CCc1cccc2cc(C(=O)N3CCN(C(=O)OCC)CC3)c(=O)oc12` is -2.65%; for `O=C(Nc1cccc(Br)c1)c1ccc2snnc2c1` it is -4.74%.

As to `Cc1ccc(C(=O)N2CCN(S(=O)(=O)N3CCOCC3)CC2)cc1`, the Tm shift relative to glycine control is -1.26%. Regarding `NCCN1CCN2C(=O)CN(C(=O)c3ccccc3)CC12` (configuration not stated), the Tm shift relative to glycine control is -1.42%. As for `Cc1cccc(C=CC(=O)c2ccc(Cl)cc2)c1`, the Tm shift relative to glycine control is 4.44%. As for `S=C(Nc1cccc(Cl)c1)Nc1ccc2cn[nH]c2c1`, the figure is 13% (active); as for `COc1ccc(S(=O)(=O)N2CCOCC2)cc1NC(=O)c1ccc(OCC(C)C)c(OC)c1`, 3.09%. Take `Cc1ccc(C)c(N2CCN(C(=O)CCCCCn3c(=S)[nH]c4ccc(N5CCOCC5)cc4c3=O)CC2)c1`: the Tm shift relative to glycine control is -2.75%.

With `Cc1c(S(=O)(=O)NCc2ccccc2)c(=O)n(C)c(=O)n1C`, the Tm shift relative to glycine control was -0.41%. Consider `Cc1ccn2cc(-c3nonc3C)cc2c1`, for which the Tm shift relative to glycine control was -33.8%. Take `CC(=O)Nc1ccc(OC(=O)COc2ccc(Br)cc2)cc1`: the Tm shift relative to glycine control is 17.5% (active). Consider `Cn1nc(C(=O)OCC(=O)N(Cc2ccccc2)C(C)(C)C)c2ccccc2c1=O`, for which the Tm shift relative to glycine control was 0.45%. On to `O=C(Nc1ccc(N2CCOCC2)cc1)c1cccc(S(=O)(=O)N2CCOCC2)c1`, for which the Tm shift relative to glycine control was 1.57%.

As for `O=C(N/N=C/c1cccc(O)c1)c1cc2c(ccc3ccccc32)o1`, the Tm shift relative to glycine control is 25.4% (active). For the compound `CCOc1cc2[nH]c(=S)n(Cc3ccc(C(=O)NCCOC)cc3)c(=O)c2cc1OCC`, the Tm shift relative to glycine control is -2.12%. As for `C=C(C)CNC(=S)/N=c1\scc(C)n1CC`, the figure is 0.78%. The figure for `CCOC(=O)c1ccc(NC(=O)c2c(NCc3ccccc3)[nH]c(=O)[nH]c2=O)cc1` is 14.9% (active); for `Cc1cccc(N(C(=O)c2csnn2)C(C(=O)NCc2ccccc2)c2ccncc2)c1` (configuration not stated) it is -0.09%; for `CC(=O)Nc1ccc(S(=O)(=O)NC(C)C(=O)OCC(=O)NC2CCCC2)cc1` (configuration not stated) it is 0.79%. Turning to `CCN(CC)C(=O)CSC(Nc1cccc(F)c1)=C(C#N)C#N`, the Tm shift relative to glycine control was 11.7% (active).

Take `Cc1ccc(S(=O)(=O)N2[C@@H](c3ccc(Br)cc3)C(C(=O)O)=C[C@H]2CC2CCCC2)cc1`: the Tm shift relative to glycine control is -1.23%. Consider `N#Cc1cccc(CSc2nnc(CCCO)n2-c2ccccc2)c1`, for which the Tm shift relative to glycine control was -2.26%. Turning to `CCOc1ccc(S(=O)(=O)N/N=C(\C)c2ccc(Cl)c(Cl)c2Cl)cc1`, the Tm shift relative to glycine control was 16.2% (active). For `Cc1cccc(CSc2ccc(-c3cccs3)nn2)c1`, the Tm shift relative to glycine control is -7.55%. For the compound `COc1ccccc1-c1nnc2n1N=C(c1ccc(OC(F)F)c(OCC3CC3)c1)CS2`, the Tm shift relative to glycine control was 20.6% (active).

`CCOc1ccc(NC(=O)c2cc(C)nc3ccccc23)cc1`: the Tm shift relative to glycine control was -0.84%. The figure for `CCCCNC(=O)CSc1nc2ccc(NC(=O)CSc3nnc(N)s3)cc2s1` is 1.91%. As for `O=C(/C(=C/c1cccc(Cl)c1)c1nc2ccccc2[nH]1)c1ccccc1`, the figure is 23% (active); as for `CCC(C)n1[nH]c(=O)cc1N` (configuration not stated), -2.66%; as for `Cc1ccc(-n2ncc3c(=O)[nH]cnc32)c(C)c1`, -2.15%. As for `O=C(NCc1ccc2c(c1)OCO2)C12CC3CC(CC(C3)C1)C2`, the figure is -0.27%; as for `O=C(NC1(C(F)(F)F)NC(=O)N(C2CCCCC2)C1=O)c1ccco1` (configuration not stated), 1.55%; as for `COc1ccc(-c2ccc(Nc3ccc(S(=O)(=O)N4CCCC4)cc3)nn2)cc1OC`, 18.4% (active). For the compound `O=C(NCCOc1ccccc1F)Nc1ccc(Br)cc1`, the Tm shift relative to glycine control was 16.4% (active).

For the compound `C=CCN1C(=O)C(O)(CC(=O)c2ccccn2)c2ccccc21` (configuration not stated), the Tm shift relative to glycine control is -0.48%.

(Values after PubChem BioAssay AID1259313 (Sanford-Burnham Center for Chemical Genomics, 2017).)
